Compound activity deposited in PubChem BioAssay by National Center for Advancing Translational Sciences (NCATS).
BRCA1 expr up = qHTS Assay to Identify Small Molecule Activators of BRCA1 Expression | AID 624202, 2012 | Potency, µM (top dose mostly 46.1 µM), most hits filed as activators | MCF7-BRCA1-FFLuc reporter, luminescence, 48 h; response scale: scaled: vehicle 0%, 10 µM genistein 100% | 1.1% of 380,000 active; also: nearly all actives have a fitted effect of over 80% in size
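Using MCF7 cells harboring a BRCA1 firefly luciferase reporter, plated 2 h before compound pinning, the screen measured luminescence after 48 h incubation. Responses were normalized to DMSO and 10 microM genistein, then fitted for concentration-effect.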
GLP1R cytotox = qHTS of GLP-1 Receptor Inverse Agonists: Cytotox Screen; HEK293 cAMP-luciferase reporter cells, luminescence, 24 h; Potency, µM (highest dose often 38.3 µM), most hits filed as inhibitors; 0.13% of 410,000 active; AID 624418, 2012;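 also: loss of luciferase light is scored as toxicity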
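Step one: seed cells (200 cells/uL, DMEM with 10% Nu serum, 1% pen-strep). Step two: 12-hour incubation at 37 deg C. Step three: pin 23 nL compound, incubate 24 hr. Step four: add luciferase reagent, read luminescence 12 min later.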
GLP-1R agonist = qHTS of GLP-1 Receptor Agonists | 0.007% of 380,000 active | HEK293 GLP-1R CRE-luciferase, luminescence, 4-6 h; cells express a hypersensitive GLP-1R form | Glucagon-like peptide 1 receptor (Homo sapiens), P43220 | AID 624172, 2012 | Potency, µM (series often up to 45.6 µM), actives largely listed as activators
Target sequence (P43220 whole entry, looked up): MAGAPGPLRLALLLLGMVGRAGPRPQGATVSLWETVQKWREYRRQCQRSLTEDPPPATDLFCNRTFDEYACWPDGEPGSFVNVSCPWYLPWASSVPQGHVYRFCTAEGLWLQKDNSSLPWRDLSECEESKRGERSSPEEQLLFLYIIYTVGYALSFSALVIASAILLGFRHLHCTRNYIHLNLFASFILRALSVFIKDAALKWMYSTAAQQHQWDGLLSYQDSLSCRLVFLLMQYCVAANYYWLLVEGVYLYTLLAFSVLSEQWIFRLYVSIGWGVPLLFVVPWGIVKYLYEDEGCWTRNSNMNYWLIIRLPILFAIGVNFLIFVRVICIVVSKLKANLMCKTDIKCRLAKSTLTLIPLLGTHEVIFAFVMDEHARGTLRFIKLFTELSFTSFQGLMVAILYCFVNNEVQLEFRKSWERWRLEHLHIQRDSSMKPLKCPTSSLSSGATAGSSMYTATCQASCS
Mito fusion yeast = qHTS Assay for Small Molecule Inhibitors of Mitochondrial Division or Activators of Mitochondrial Fusion; AID 485298, 2010; S. cerevisiae fusion-defective mutant growth rescue, CellTiterGlo 48 h; 0.23% of 320,000 active; Potency, µM (titrated, usually from 46.1 µM), most hits filed as activators; also: nearly all actives have a fitted effect of over 45% in size
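Read-out: ATP-based luminescence (CellTiterGlo, 10 min ambient) reporting growth of fusion-defective ts yeast after 48 hours at 37C on glycerol/ethanol YPEG medium in the presence of compound.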
GLP1R inv ag = qHTS of GLP-1 Receptor Inverse Agonists (Inhibition Mode); HEK293 GLP-1R CRE-luciferase, luminescence, 24 h; GLP-1R form is constitutively active; Potency, µM (series often up to 38.3 µM), hits mostly inhibitors; 1.6% of 410,000 active; AID 624417, 2012; also: nearly all actives have a fitted effect of over 55% in size
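HEK293 cells stably co-expressing constitutively active GLP-1R and a cAMP-responsive luciferase reporter were seeded in DMEM with 10% Nu serum, given compounds after 12 h, and incubated 24 h at 37 deg C. Luminescence was then read.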
Of the large screens only hits and unclear results are named; the others gave an inactive call. Hits are enriched below; roughly 2.8% of the tested compounds scored in any of these assays. Calls follow the shape of the dose curve; as a rule, active = well fitted curve in the direction sought with a large enough effect; inconclusive = small, poorly fitted or top-dose-only effect, or another doubt; inactive = no such curve, though single readings can be large; an effect the other way counts as inactive or inconclusive.

CCOc1ccc(-n2cc(-c3ccccc3)c3c(N4CCOCC4)ncnc32)cc1	GLP1R cytotox inconclusive, GLP1R inv ag inconclusive
Cc1ccc(-c2nc3c4ccccc4ccn3c2Cc2ccccc2)cc1	none (no result: Mito fusion yeast)
COc1ccc(S(=O)(=O)Nc2ccccc2OC)cc1NC(=O)Cc1cccs1	none
COc1ccc(C(C(=O)NC2CCCC2)N(C(=O)c2ccoc2C)c2ccc(C)c(C)c2)cc1 (centres undefined)	GLP1R inv ag 10µM
COc1ccc(CCNC(=O)CNC(=O)c2ccco2)cc1	none
Cc1ccc(NC(=O)Nc2ccc3c(c2)nc(C)n3C)cc1C	none (no result: BRCA1 expr up, GLP1R cytotox, GLP-1R agonist, GLP1R inv ag)
Nc1cccc(-c2nc3ccccc3[nH]2)c1	BRCA1 expr up 10µM
O=C1N/C(=N\N=C\c2ccco2)SC1Cc1ccccc1[N+](=O)[O-] (centres undefined)	GLP1R cytotox 4µM, GLP1R inv ag 7.1µM
CN(CC(=O)Nc1cccc(Cl)c1)S(=O)(=O)/C=C/c1ccccc1	GLP1R inv ag 10µM (no result: Mito fusion yeast)
COc1ccc2nc(NC3=NCCC3)sc2c1	BRCA1 expr up inconclusive
OC(CNC1CCCCCC1)COc1cccc2ccccc12 (centres undefined)	GLP1R cytotox inconclusive, GLP1R inv ag 11µM
c1ccc(CSc2nnc(NC3CCCCC3)s2)cc1	BRCA1 expr up 3.5µM, GLP1R inv ag inconclusive (no result: Mito fusion yeast)
COc1ccc2oc(-c3ccco3)cc(=O)c2c1	BRCA1 expr up 6.31µM
CN(CCCC1CCCC1)C(=O)CC1C(=O)NCCN1Cc1ccc(F)cc1 (centres undefined)	GLP1R inv ag inconclusive
COc1ccc(C2CC(c3cccs3)=NN2c2ccc(C=O)cc2)cc1 (centres undefined)	Mito fusion yeast 22µM, GLP1R inv ag inconclusive
CCOC(=O)c1c(C)n(C)c2ccc(OCC(O)CNCCc3ccccc3)cc12 (centres undefined)	GLP1R cytotox inconclusive, GLP1R inv ag 11.2µM
COc1ccc(OCC(=O)Nc2nc3ccccc3[nH]2)cc1	BRCA1 expr up 10µM
O=C(NCc1ccccc1)c1onc(CSc2ccc(Cl)cc2)c1C(=O)NCC1CC1	Mito fusion yeast inconclusive, GLP1R inv ag inconclusive
Cc1cc(-c2ccc(C)c(S(=O)(=O)N(Cc3cccs3)C(C)C)c2)on1	GLP1R inv ag 12.6µM (no result: BRCA1 expr up, GLP-1R agonist, Mito fusion yeast)
CO/N=C(/COc1ccc(F)cc1)c1ccc(OC)cc1	none
O=C(Nc1ccc(Cl)cc1Cl)c1csc(-c2cccnc2)n1	none
CCN(CC)C(=O)c1cc(Cl)ccn1	none
CC(C)(C)c1ccc(OCCCC(=O)NNC(=O)c2ccccc2O)cc1	GLP1R inv ag 13µM
Nc1ccc(-c2nnn(Cc3ccccc3F)n2)cc1	BRCA1 expr up 11.2µM
CCn1c(-c2csc(-c3ccccc3)n2)n[nH]c1=S	GLP1R cytotox inconclusive, GLP1R inv ag inconclusive
O=[N+]([O-])c1cccc(-c2ccc3nnc(SCc4ccccn4)n3n2)c1	none
Clc1cccc(N/N=C/c2ccc(N3CCOCC3)s2)c1	GLP1R cytotox inconclusive, GLP1R inv ag 2.82µM
CCC1CC2(C)NC(=O)c3c(sc4c3CC(C)(C)OC4)N2C1=O (centres undefined)	none
Cc1occc1C(=O)N/N=C/c1ccc(-c2ccccc2)cc1	BRCA1 expr up inconclusive, GLP1R inv ag inconclusive
O=C(Nc1nccs1)c1ccc(COc2ccccc2)o1	BRCA1 expr up 5.62µM
CCc1ccc(C(=O)OCC(=O)N2CCCCCC2)cc1	GLP1R inv ag inconclusive
CC(C)N1CCC2(CC1)N=C(c1ccc3c(c1)OCO3)CC(c1cc(Cl)ccc1O)N2 (centres undefined)	GLP1R cytotox inconclusive, GLP1R inv ag 11µM
CC(Oc1ccccc1)C(=O)N1CCN=C1SCc1ccccc1F (centres undefined)	GLP1R inv ag 3.98µM
Cc1cc(C)c2nc(N3CCN(C(=O)c4ccco4)CC3)sc2c1	BRCA1 expr up 13µM
O=C1c2cccc(NCCCNCCO)c2C(=O)c2cccc(NCCCNCCO)c21	GLP1R cytotox 7.9µM, GLP1R inv ag inconclusive (no result: Mito fusion yeast)
O=C(CSc1nc2ccc(Cl)cc2[nH]1)NC1CCCc2ccccc21 (centres undefined)	GLP1R inv ag 8.9µM
Cc1ccc(Nc2cc(C)nc(-c3ccccc3O)n2)cc1	GLP1R inv ag inconclusive
Cc1ccc(C)c(N2CCN(C(=O)C3CCN(S(=O)(=O)c4c(C)noc4C)CC3)CC2)c1	GLP1R inv ag 11µM
CC(C)CCNC(=O)CCc1nnc(Cc2c[nH]c3ccccc23)o1	none
CCCC1=Nc2cc(C(=O)NC(C)c3ccccc3)ccc2Sc2ccc(C)cc21 (centres undefined)	GLP1R inv ag 4.47µM (no result: Mito fusion yeast)
CC1(C(=O)Nc2ccc3c(c2)OCCO3)CN(S(C)(=O)=O)CC(=O)N1CC(F)(F)F (centres undefined)	none (no result: BRCA1 expr up, GLP-1R agonist, Mito fusion yeast)
Cc1cccc(Cn2cc(C(=O)Nc3cc(F)ccc3F)ccc2=O)c1	none (no result: Mito fusion yeast)
O=C1COc2ccc(-c3csc(-c4ccc(F)cc4)n3)cc2N1	none (no result: GLP1R cytotox, GLP-1R agonist, Mito fusion yeast, GLP1R inv ag)
CCO[C@H]1OC(C(=O)N2CCOCC2)=C[C@@H](c2ccc(C(F)(F)F)cc2)[C@@H]1CCCO	none
Cc1ccc(C(=O)N/N=C\c2ccc(OC(=O)c3cccc(F)c3)cc2)cn1	none
COc1cccc(NC(=O)Nc2ccc(Br)cn2)c1	BRCA1 expr up 11.2µM
O=C(N/N=C/c1ccc(Cl)cc1Cl)c1n[nH]c2c1CCCC2	GLP1R cytotox inconclusive, GLP1R inv ag inconclusive
COc1cccc(-c2csc(NC(C)=O)n2)c1	BRCA1 expr up 13µM
Cc1ccc(C(=O)NC2CCN(CC(=O)Nc3c(C)cc(C)cc3C)CC2)cc1	none
CN1CCN(c2ccc(NC(=O)CSc3nnnn3-c3ccccc3Cl)cc2)CC1	GLP1R inv ag 5µM
CC(C)(C)c1ccc(C(=O)Nc2ccc(Cl)cc2)cc1	BRCA1 expr up inconclusive
CCN(CC)C(=O)Cn1cc(S(=O)(=O)CC(=O)Nc2ccc3c(c2)OCCO3)c2ccccc21	BRCA1 expr up 11µM
COc1ccc(CCNC(=O)CN(c2cc([N+](=O)[O-])ccc2OC)S(C)(=O)=O)cc1	none
CCOC(=O)c1c(NC(=O)c2cc3ccccc3c(=O)o2)sc2c1CCC(C)C2 (centres undefined)	none (no result: Mito fusion yeast)
Cc1ccc(NC(=O)c2ccc([N+](=O)[O-])o2)c(C)c1	none
Cc1c(CCOC(=O)C2C3CC4CC(C3)CC2C4)sc[n+]1CC(=O)c1ccc(Br)cc1 (centres undefined)	GLP1R cytotox inconclusive, GLP1R inv ag 11µM
COc1ccc(C(=O)Nc2ccc(C(F)(F)F)n(C)c2=O)cc1	BRCA1 expr up 11µM
